Test results published in PubChem BioAssay.
Measured potencies and affinities stand elsewhere. Active and inactive are the calls of the source. Unless noted, cut-off not given; nearly all actives show IC50 up to about 0.98 µM.

These compounds were tested against Calcium-dependent protein kinase 1 (Plasmodium falciparum (isolate 3D7)) (UniProt P62344) (assay: PfCDPK1 kinase inhibitors, biochemical, TCAMS library (AID 1159585;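 further: inhibitors leave more ATP so luminescence rises with inhibition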)). Details: recombinant PfCDPK1, Kinase-Glo ATP depletion luminescence.
Calcium-dependent protein kinase 1 (Plasmodium falciparum (isolate 3D7)), sequence (P62344 whole entry, looked up): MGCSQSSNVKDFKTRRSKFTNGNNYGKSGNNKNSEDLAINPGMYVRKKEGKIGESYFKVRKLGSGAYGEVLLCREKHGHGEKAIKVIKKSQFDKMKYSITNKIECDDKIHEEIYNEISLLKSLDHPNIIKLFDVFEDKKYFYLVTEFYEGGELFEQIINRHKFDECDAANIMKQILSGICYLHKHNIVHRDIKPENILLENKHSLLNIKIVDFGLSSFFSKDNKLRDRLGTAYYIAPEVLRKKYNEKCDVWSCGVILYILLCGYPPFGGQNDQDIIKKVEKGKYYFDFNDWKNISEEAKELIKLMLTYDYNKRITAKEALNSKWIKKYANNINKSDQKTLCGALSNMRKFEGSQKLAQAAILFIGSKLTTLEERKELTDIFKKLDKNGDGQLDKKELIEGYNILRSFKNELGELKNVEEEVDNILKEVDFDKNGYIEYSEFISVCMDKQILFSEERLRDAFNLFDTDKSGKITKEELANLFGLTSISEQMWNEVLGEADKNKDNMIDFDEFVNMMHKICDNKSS

outcome, inactive:
CS(=O)(=O)c1ccc(CCNCc2ccc(-c3ccc(CN(C(=O)C4CCCC4)C4CCN(Cc5ccccc5)CC4)cc3)nc2)cc1
CCN(CC)CCNC(=O)c1ccc(NC(=O)c2cc3c(C)nn(-c4ccc(Cl)cc4)c3s2)cc1
O=C1COC2(CN1CC1CCN(Cc3ccc(O)c(Cl)c3)C1)c1ccccc1-c1ccccc12 (stereo not given)
CCOC(=O)c1cn(CC)c2cc(O[C@H]3CCN(C(=O)OC(C)(C)C)C3)ccc2c1=O
O=C(c1ccc(OCCn2ccnc2)cc1)N1CCC(c2ccc(Br)cc2)C1 (stereo not given)
Cn1nccc1C(=O)NCCNCc1ccc(-c2ccc(-c3nc4ccccc4[nH]3)s2)cc1
CN1CCN(CCCN(Cc2cccc(-c3ccc(CNCc4ccc5c(c4)OCO5)cc3)c2)C(=O)Nc2ccccc2)CC1
Cc1cccc(S(=O)(=O)Nc2cccc(CCN3CCC(N4CCCCC4)CC3)c2)c1
COc1cccc(-c2nn(C)c3sc(C(=O)NCCN(C)Cc4ccccc4)cc23)c1
Cc1cnc(CS(=O)c2nc3ccc(C(F)(F)F)cc3[nH]2)cc1OCc1ccccc1 (stereo not given)
Cc1cccc(CNc2nc(C)cc(N[C@@H](Cc3ccccc3)C(=O)NCCc3ccccc3)n2)c1
CCc1ccc(CNCC(CCNc2cc(=O)c3ccccc3[nH]2)NCc2cc(Br)cc(Br)c2)o1 (stereo not given)
Cc1ccc(Cc2cnc(NCCSCc3ccc(CN(C)C)s3)[nH]c2=O)cn1
CCCCCCOc1ccccc1C(=O)NCCOc1ccc(Cl)cc1
Cc1cccc(Cn2c(C(N)=O)nn(-c3ccc([N+](=O)[O-])cc3C#N)c2=S)c1
CCCN(CCC)CCCOc1ccc(C(=O)c2c(-c3ccc(OCCCN(CCC)CCC)cc3)oc3ccc(Cl)cc23)cc1
O=C(/C=C/c1ccc(Cl)c(Cl)c1)NCCCCCN1CCC(NC(=O)NC2CCCC2)CC1
CCc1[nH]nc(C(=O)NC2CCN(CC3(c4ccc(OC)cc4)CCCCC3)CC2)c1C
CCN1CCN(CCCNc2ccnc3cc(Cl)ccc23)CC1
COc1nc(Nc2cccc(C)c2)nc(OC)n1
CC(C)(C)C(Cn1ccnc1)NCc1cn[nH]c1-c1ccc(-c2ccccc2)cc1 (stereo not given)
CN(C)c1ccc(CN2CCC(NC(=O)c3ccc(-c4ccc(N(C)C)cc4)s3)CC2)cc1
O=C(NCc1cccs1)[C@H](Cc1ccccc1)Nc1ccnc(NCC2CCCCC2)n1
CCCCCCN(CCCCCC)CCCCNc1c2ccc(Cl)cc2nc2ccc(OC)cc12
Cc1cc2c(cc1C(F)(F)F)N(C(=O)Nc1cc(OCCN(C)C)cc(C(F)(F)F)c1)CC2
CNCCCNc1ccnc2cc(Cl)ccc12
COc1ccc(C)c(Nc2ccnc(Nc3ccc(-c4cnc[nH]4)cc3)n2)c1
Cc1ccc(Cn2ncc(N3CCCNCC3)c(Cl)c2=O)cc1NC(=O)Nc1ccc(-c2ccccc2)cc1
CN1CCN(c2ccnc3ccc(NC(=O)Nc4ccc(-c5ccncc5)c(C#N)c4)cc23)CC1
CC(C(=O)NC1CCN(c2ccnc(Nc3ccc(F)cc3)n2)C1)c1ccc(Cl)cc1 (stereo not given)
COc1cc2nc(N(C)C)nc(Nc3ccc4c(cnn4Cc4ccccc4)c3)c2cc1OC
CC(C)Nc1ccc(Nc2ccnc3cc4ccccc4cc23)cc1
CCOC(=O)c1ccc(NC(=O)N[C@H]2CCN(CCCCCNC(=O)/C=C/c3ccc(Cl)c(Cl)c3)C2)cc1
COc1ccc2nc(C)cc(NN=Cc3ccc(F)cc3)c2c1
CCOC(=O)C1=C(C)NC2=C(C(=O)C(C(=O)OC)C(C)C2)C1c1cc(Br)c(OCC)c(OC)c1 (stereo not given)
COc1ccc2nccc([C@@H](O)CN3CCC(NC(=O)c4ccc(Oc5ccccc5)cc4)CC3)c2c1
O=C1Nc2cccc3c2C1(CCCCN1CCC(c2c(-c4ccccc4)[nH]c4ccccc24)CC1)CCC3 (stereo not given)
Cc1[nH]c(C)c(C2CCC(c3ccc(Cl)cc3)CC2)c(=O)c1Cl (stereo not given)
NC(=S)Cc1ccc2c(c1)OCO2
CCN(CC)CCCSc1ccc(-c2ccc(SCCCN(CC)CC)cc2)cc1

The compounds below were run against Plasmodium falciparum protein kinase 6 (PK6, PF3D7_1337100) (UniProt Q8IDW1) (assay: PfPK6 kinase inhibitors, biochemical, TCAMS library (AID 1159586; call rule not given here)). Details: recombinant PfPK6, Kinase-Glo ATP depletion luminescence.
Plasmodium falciparum protein kinase 6 (PK6, PF3D7_1337100), sequence (Q8IDW1 1-305): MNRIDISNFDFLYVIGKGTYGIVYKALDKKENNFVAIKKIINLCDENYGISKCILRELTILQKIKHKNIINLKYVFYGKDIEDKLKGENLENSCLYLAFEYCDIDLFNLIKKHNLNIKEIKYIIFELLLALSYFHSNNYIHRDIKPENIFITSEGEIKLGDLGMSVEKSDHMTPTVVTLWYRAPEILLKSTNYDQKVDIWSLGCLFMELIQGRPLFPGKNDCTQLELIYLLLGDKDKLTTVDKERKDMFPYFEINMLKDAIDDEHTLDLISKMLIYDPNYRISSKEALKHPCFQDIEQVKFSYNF

outcome, inactive:
CS(=O)(=O)c1ccc(CCNCc2ccc(-c3ccc(CN(C(=O)C4CCCC4)C4CCN(Cc5ccccc5)CC4)cc3)nc2)cc1
CCN(CC)CCNC(=O)c1ccc(NC(=O)c2cc3c(C)nn(-c4ccc(Cl)cc4)c3s2)cc1
O=C1COC2(CN1CC1CCN(Cc3ccc(O)c(Cl)c3)C1)c1ccccc1-c1ccccc12 (stereo not given)
CCOC(=O)c1cn(CC)c2cc(O[C@H]3CCN(C(=O)OC(C)(C)C)C3)ccc2c1=O
O=C(c1ccc(OCCn2ccnc2)cc1)N1CCC(c2ccc(Br)cc2)C1 (stereo not given)
Cn1nccc1C(=O)NCCNCc1ccc(-c2ccc(-c3nc4ccccc4[nH]3)s2)cc1
CN1CCN(CCCN(Cc2cccc(-c3ccc(CNCc4ccc5c(c4)OCO5)cc3)c2)C(=O)Nc2ccccc2)CC1
Cc1cccc(S(=O)(=O)Nc2cccc(CCN3CCC(N4CCCCC4)CC3)c2)c1
COc1cccc(-c2nn(C)c3sc(C(=O)NCCN(C)Cc4ccccc4)cc23)c1
Cc1cnc(CS(=O)c2nc3ccc(C(F)(F)F)cc3[nH]2)cc1OCc1ccccc1 (stereo not given)
Cc1cccc(CNc2nc(C)cc(N[C@@H](Cc3ccccc3)C(=O)NCCc3ccccc3)n2)c1
CCc1ccc(CNCC(CCNc2cc(=O)c3ccccc3[nH]2)NCc2cc(Br)cc(Br)c2)o1 (stereo not given)
Cc1ccc(Cc2cnc(NCCSCc3ccc(CN(C)C)s3)[nH]c2=O)cn1
CCCCCCOc1ccccc1C(=O)NCCOc1ccc(Cl)cc1
Cc1cccc(Cn2c(C(N)=O)nn(-c3ccc([N+](=O)[O-])cc3C#N)c2=S)c1
CCCN(CCC)CCCOc1ccc(C(=O)c2c(-c3ccc(OCCCN(CCC)CCC)cc3)oc3ccc(Cl)cc23)cc1
O=C(/C=C/c1ccc(Cl)c(Cl)c1)NCCCCCN1CCC(NC(=O)NC2CCCC2)CC1
CCc1[nH]nc(C(=O)NC2CCN(CC3(c4ccc(OC)cc4)CCCCC3)CC2)c1C
CCN1CCN(CCCNc2ccnc3cc(Cl)ccc23)CC1
COc1nc(Nc2cccc(C)c2)nc(OC)n1
CC(C)(C)C(Cn1ccnc1)NCc1cn[nH]c1-c1ccc(-c2ccccc2)cc1 (stereo not given)
CN(C)c1ccc(CN2CCC(NC(=O)c3ccc(-c4ccc(N(C)C)cc4)s3)CC2)cc1
O=C(NCc1cccs1)[C@H](Cc1ccccc1)Nc1ccnc(NCC2CCCCC2)n1
CCCCCCN(CCCCCC)CCCCNc1c2ccc(Cl)cc2nc2ccc(OC)cc12
Cc1cc2c(cc1C(F)(F)F)N(C(=O)Nc1cc(OCCN(C)C)cc(C(F)(F)F)c1)CC2
CNCCCNc1ccnc2cc(Cl)ccc12
COc1ccc(C)c(Nc2ccnc(Nc3ccc(-c4cnc[nH]4)cc3)n2)c1
Cc1ccc(Cn2ncc(N3CCCNCC3)c(Cl)c2=O)cc1NC(=O)Nc1ccc(-c2ccccc2)cc1
CN1CCN(c2ccnc3ccc(NC(=O)Nc4ccc(-c5ccncc5)c(C#N)c4)cc23)CC1
CC(C(=O)NC1CCN(c2ccnc(Nc3ccc(F)cc3)n2)C1)c1ccc(Cl)cc1 (stereo not given)
COc1cc2nc(N(C)C)nc(Nc3ccc4c(cnn4Cc4ccccc4)c3)c2cc1OC
CC(C)Nc1ccc(Nc2ccnc3cc4ccccc4cc23)cc1
CCOC(=O)c1ccc(NC(=O)N[C@H]2CCN(CCCCCNC(=O)/C=C/c3ccc(Cl)c(Cl)c3)C2)cc1
COc1ccc2nc(C)cc(NN=Cc3ccc(F)cc3)c2c1
CCOC(=O)C1=C(C)NC2=C(C(=O)C(C(=O)OC)C(C)C2)C1c1cc(Br)c(OCC)c(OC)c1 (stereo not given)
COc1ccc2nccc([C@@H](O)CN3CCC(NC(=O)c4ccc(Oc5ccccc5)cc4)CC3)c2c1
O=C1Nc2cccc3c2C1(CCCCN1CCC(c2c(-c4ccccc4)[nH]c4ccccc24)CC1)CCC3 (stereo not given)
Cc1[nH]c(C)c(C2CCC(c3ccc(Cl)cc3)CC2)c(=O)c1Cl (stereo not given)
NC(=S)Cc1ccc2c(c1)OCO2
CCN(CC)CCCSc1ccc(-c2ccc(SCCCN(CC)CC)cc2)cc1
